Inconclusive results are not listed. Active and inactive are the calls of the source. Rule for the calls: active = hit-call score of the fitted dose curve at least 0.9, where 1 is the maximum; inconclusive = response in the unintended direction; inactive = score below 0.9.
tested on: not listed separately; experiment: ATG_XTT_Cytotoxicity: Cytotoxicity Assessment in the Attagene TRANS-FACTORIAL HepG2 Assay (AID 2283584)
Summary of the method: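 Cells: human HepG2, transiently transfected with MRTU reporter constructs. Exposure 24 h. Readout: XTT, cell number. Baseline/neg ctrl DMSO; loss-of-signal scored.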

Question: For `CCCCN(CCCC)CCCCCCN(CCCC)CCCC`, which outcome is on record?
Answer: inactive

Question: With `CC(=O)OC(C)(C)C1CC=C(C)CC1` (configuration not stated) as the molecule, how does the outcome read?
Answer: inactive

Question: With `CCCO[Si](OCCC)(OCCC)OCCC` as the molecule, how does the outcome read?
Answer: inactive

Question: Which outcome does the source give for `C=CC(C)CCCC(C)(C)O` (configuration not stated) here?
Answer: inactive

Question: With `CC(=O)C1=C(C)[C@@H]2C[C@@]3(C1)[C@H](C)CC[C@H]3C2(C)C` as the molecule, how does the outcome read?
Answer: inactive

Question: Which outcome does the source give for `CC(=O)OC/C=C(C)/C=C/C=C(C)/C=C/C1=C(C)CCCC1(C)C` here?
Answer: inactive

Question: Which outcome does the source give for `N=C1N=C(N)c2ccccc21` here?
Answer: inactive

Question: Which outcome does the source give for `Cc1ccncc1` here?
Answer: inactive

Question: For `CCCCCc1cccc(=O)o1`, which outcome is on record?
Answer: inactive

Question: With `Cc1cc(N)n(-c2ccccc2)n1` as the molecule, how does the outcome read?
Answer: inactive

Question: Which outcome does the source give for `C=CC(=O)OCCCCCC` here?
Answer: inactive

Question: With `CC(=O)CC(C)(C)C1CCCCC1` as the molecule, how does the outcome read?
Answer: inactive

Question: With `CCCCCCCCCCCCN1CCOCC1` as the molecule, how does the outcome read?
Answer: inactive

Question: For `CC(C)C(=O)c1ccccc1`, which outcome is on record?
Answer: inactive

Question: With `C=C(C)C(=O)OCCC(C)OC(=O)C(=C)C` (configuration not stated) as the molecule, how does the outcome read?
Answer: inactive

Question: For `CC/C=C\CCOC(C)OCC` (configuration not stated), which outcome is on record?
Answer: inactive

Question: Which outcome does the source give for `Nc1ccn([C@H]2CC[C@@H](CO)O2)c(=O)n1` here?
Answer: inactive

Question: For `CC(=O)c1ccc2ccccc2c1`, which outcome is on record?
Answer: inactive

Question: With `CC12CCC(C1)C(C)(C)C2O` (configuration not stated) as the molecule, how does the outcome read?
Answer: inactive

Question: Which outcome does the source give for `CCOc1ccc(NC(C)=O)cc1` here?
Answer: inactive

Question: Which outcome does the source give for `CC(C)(C)C1CCC(O)CC1` (configuration not stated) here?
Answer: inactive

Question: Which outcome does the source give for `ClCCOCCOCCCl` here?
Answer: inactive

Question: For `CC1=CC[C@@H]2C[C@H]1C2(C)C`, which outcome is on record?
Answer: inactive

Question: For `CN(C)c1ccc(C=O)cc1`, which outcome is on record?
Answer: inactive

Question: For `CC(C)CCOC(=O)CC(C)C`, which outcome is on record?
Answer: inactive

Question: With `O=S1(=O)CC=CC1` as the molecule, how does the outcome read?
Answer: inactive

tested on: not listed separately; experiment: TOX21_p53_BLA_p2_viability: Viability Assessment in the Tox21 HCT-116 p53 Agonism Beta-lactamase Assay, Phase 2 (AID 2283591);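 note: compound exposure lasted 16 h at 37 °C; actives lower the ATP signal meaning cytotoxicity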
Summary of the method: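 HCT116 p53-bla cells, 4000/well, dosed after 5 h plating (217-fold dilution of DMSO stocks) and incubated 16 h at 37C. Viability taken as cellular ATP by CellTiter-Glo luminescence after 30 min RT; signal loss marks cytotoxicity.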

Question: Which AC50 does the source give for `O=C(Nc1cccc(Cl)c1)OCC#CCCl` here?
Answer: 67.5 µM (active)

Question: Which outcome does the source give for `CC(=O)OC(C)(C)C` here?
Answer: inactive

Question: For `CCC(C)(C)C1CCC(=O)CC1`, which outcome is on record?
Answer: inactive

Question: For `CCCC(O)C(CC)CO` (configuration not stated), which outcome is on record?
Answer: inactive

Question: With `CCCCCCCCOS(=O)(=O)O` as the molecule, how does the outcome read?
Answer: inactive

Question: With `CC1=CCC(C(C)(C)O)CC1` (configuration not stated) as the molecule, how does the outcome read?
Answer: inactive

Question: With `C=CCOC(=O)/C=C\C(=O)OCC=C` as the molecule, how does the outcome read?
Answer: inactive

Question: Which outcome does the source give for `CNC(=C[N+](=O)[O-])NCCSCc1ccc(CN(C)C)o1` here?
Answer: inactive

Question: For `CC(CO)c1ccccc1` (configuration not stated), which outcome is on record?
Answer: inactive

Question: For `CN(C)CCCNCCCN(C)C`, which outcome is on record?
Answer: inactive

Question: For `CCCCCCCC(=O)N(C)C`, which outcome is on record?
Answer: inactive

Question: Which outcome does the source give for `CCC(=O)OC(C)(C)C1CC=C(C)CC1` (configuration not stated) here?
Answer: inactive

Question: For `C=C(C)C(=O)OCCC[Si](OC)(OC)OC`, which outcome is on record?
Answer: inactive

molecular target: Cellular tumor antigen p53 (Homo sapiens) (UniProt P04637); experiment: TOX21_p53_BLA_p2_ratio: Tox21 HCT-116 p53 Agonism Beta-lactamase Assay, Ratio, Phase 2 (AID 2283592)
Sequence (P04637 whole entry, looked up): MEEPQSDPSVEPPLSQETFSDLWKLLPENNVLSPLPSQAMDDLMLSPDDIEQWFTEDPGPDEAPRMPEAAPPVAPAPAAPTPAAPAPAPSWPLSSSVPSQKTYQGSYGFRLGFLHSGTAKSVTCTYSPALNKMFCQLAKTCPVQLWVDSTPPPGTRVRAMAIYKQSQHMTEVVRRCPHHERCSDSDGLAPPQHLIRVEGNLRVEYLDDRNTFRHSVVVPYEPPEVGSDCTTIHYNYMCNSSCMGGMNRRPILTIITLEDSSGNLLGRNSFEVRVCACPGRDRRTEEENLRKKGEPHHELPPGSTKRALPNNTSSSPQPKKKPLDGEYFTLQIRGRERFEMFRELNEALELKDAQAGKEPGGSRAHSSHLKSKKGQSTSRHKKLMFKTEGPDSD
Summary of the method: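 HCT116 p53-bla; 4000 cells/well; 5 h pre-incubation; cpd in DMSO, 217-fold dilution; 16 h 37C/5% CO2; CCF4-AM 2 h RT; Ex 405, Em 460/530 ratio; DMSO = baseline; positive fitting direction.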

Question: With `O=C(Nc1cccc(Cl)c1)OCC#CCCl` as the molecule, how does the AC50 read?
Answer: 19.9 µM (active)

Question: With `CC(=O)OC(C)(C)C` as the molecule, how does the outcome read?
Answer: inactive

Question: With `CCC(C)(C)C1CCC(=O)CC1` as the molecule, how does the outcome read?
Answer: inactive

Question: For `CCCC(O)C(CC)CO` (configuration not stated), which outcome is on record?
Answer: inactive

Question: With `CCCCCCCCOS(=O)(=O)O` as the molecule, how does the outcome read?
Answer: inactive

Question: With `CC1=CCC(C(C)(C)O)CC1` (configuration not stated) as the molecule, how does the outcome read?
Answer: inactive

Question: For `C=CCOC(=O)/C=C\C(=O)OCC=C`, which outcome is on record?
Answer: inactive

Question: For `CNC(=C[N+](=O)[O-])NCCSCc1ccc(CN(C)C)o1`, which outcome is on record?
Answer: inactive

Question: With `CC(CO)c1ccccc1` (configuration not stated) as the molecule, how does the outcome read?
Answer: inactive

Question: Which outcome does the source give for `CN(C)CCCNCCCN(C)C` here?
Answer: inactive

Question: With `CCCCCCCC(=O)N(C)C` as the molecule, how does the outcome read?
Answer: inactive

Question: Which outcome does the source give for `CCC(=O)OC(C)(C)C1CC=C(C)CC1` (configuration not stated) here?
Answer: inactive

Question: With `C=C(C)C(=O)OCCC[Si](OC)(OC)OC` as the molecule, how does the outcome read?
Answer: inactive

tested on: not listed separately; experiment: TOX21_p53_BLA_p3_viability: Viability Assessment in the Tox21 HCT-116 p53 Agonism Beta-lactamase Assay, Phase 3 (AID 2283593);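 note: cells exposed to compound for 16 h before reading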
Summary of the method: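 HCT116 cells, 4000/well, dosed 5 h after plating by pin transfer (217-fold dilution from DMSO stock) and incubated 16 h at 37C, 5% CO2. Viability read as ATP luminescence with CellTiter-Glo after 30 min at room temperature.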

Question: With `CCCCN(CCCC)CCCCCCN(CCCC)CCCC` as the molecule, how does the outcome read?
Answer: inactive

Question: With `O=C(Nc1cccc(Cl)c1)OCC#CCCl` as the molecule, how does the AC50 read?
Answer: 69.2 µM (active)

Question: With `CCCO[Si](OCCC)(OCCC)OCCC` as the molecule, how does the outcome read?
Answer: inactive

Question: For `CC(=O)OC(C)(C)C`, which outcome is on record?
Answer: inactive

Question: For `C=CC(C)CCCC(C)(C)O` (configuration not stated), which outcome is on record?
Answer: inactive
